Bioassay records deposited in PubChem by National Center for Advancing Translational Sciences (NCATS).
Compounds with a hit are over-represented: about 4.2% of the library has one in this group of screens.
ClpP mod: qHTS Assay for Activators of ClpP. ATP-dependent Clp protease proteolytic subunit (Bacillus subtilis (strain 168)), P80244. purified B. subtilis ClpP, FRET peptide cleavage, 20 min. Potency, µM (doses to about 57.5 µM). 340,000 compounds, 1.9% hits; active = well fitted falling curve with a large enough effect; inconclusive = small, poorly fitted or top-dose-only effect; inactive = no such curve, though single readings can be large or run the other way; note: the source files actives as falling curves though it sought activators and does not explain the sign; nearly all actives have a fitted effect of over 65% in size
Target sequence (P80244 whole entry, looked up): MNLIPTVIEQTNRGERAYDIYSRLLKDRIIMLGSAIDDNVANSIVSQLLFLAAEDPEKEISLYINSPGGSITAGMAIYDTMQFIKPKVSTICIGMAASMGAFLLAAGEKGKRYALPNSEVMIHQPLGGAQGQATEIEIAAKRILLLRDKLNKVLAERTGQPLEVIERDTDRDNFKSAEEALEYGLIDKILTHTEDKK
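Buffer: 100 mM Tris/HCl pH8, 100 mM KCl, 0.05% low protease BSA, 2.5% glycerol, 0.01% Tween-20. ClpP 10 microg/mL final; 20 min RT; delta FRET normalized to ADEP and DMSO controls.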
Sfp PPTase inh: qHTS Assay for Inhibitors of Bacillus subtilis Sfp phosphopantetheinyl transferase (PPTase) | 310,000 compounds, 3.5% hits | Potency, µM, usual class: inhibitors | Biochemical Sfp PPTase activity, qHTS;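 note: the enzyme is Sfp with the accession as filed and its product quenches rhodamine fluorescence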
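Fluorescence-quenching assay with 15 nM Sfp, 5 uM rhodamine-CoA and 12.5 uM BHQ-2-labelled ybbR peptide in pH 7.6 Hepes/MgCl2 buffer. Enzyme was pre-incubated with compound for 15 min at room temperature. Rate was taken from the 30-min fluorescence change (525/598 nm).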
TCR act: Activators of T cell receptors: qHTS campaign. primary human leukocytes, anti-CD3, IL-2 HTRF, 48 h. Potency, µM (highest dose often 9.22 µM), hits mostly activators. 330,000 tested, under 10 active
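TCR engagement came from a-CD3 beads alone, with compounds added to primary human leukocytes for 48 hr. Secreted IL-2 bridged europium cryptate- and d2-labelled anti-IL-2 antibodies, giving FRET emission at 665nm after 320nm excitation.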
uPA generation: qHTS for Inhibitors of Cell Surface uPA Generation; cell surface uPA generation assay, qHTS; 330,000 compounds, 0.31% hits; Potency, µM (top dose mostly 38.3 µM), actives largely listed as inhibitors; active = well fitted inhibition curve with a large enough effect; inconclusive = small, poorly fitted or top-dose-only effect; inactive = no such curve, though single readings can be large or run the other way; tested in mouse RAW 264.7 cells; note: nearly all actives have a fitted effect of over 55% in size
Hits are given with their value. Unless noted, calls come from the whole dose curve; as a rule, active = well fitted curve in the direction sought with a large enough effect; inconclusive = small, poorly fitted or top-dose-only effect, or another doubt; inactive = no such curve, though single readings can be large; an effect the other way counts as inactive or inconclusive.

What do the screens show for `CCOc1ccc(CNC(=O)c2cnc3sc(N(CC)CC)nn3c2=O)cc1`?
ClpP mod: inactive

Results for CCOC(=O)C1=C(C)NC(C)=C(C(=O)OCC)C1C(=O)OCC(=O)N1CCOCC1 ?
ClpP mod: inactive; TCR act: inactive; uPA generation: inactive

What do the screens show for `O=C(/C=C/c1ccco1)c1cccnc1`?
ClpP mod: inactive; Sfp PPTase inh: 50µM; TCR act: inactive; uPA generation: inactive

What do the screens show for `Cc1ccc(C)c(Nc2cc(C)nc(-c3ccccc3O)n2)c1`?
ClpP mod: inactive; Sfp PPTase inh: inactive; TCR act: inactive; uPA generation: 7.08µM

What do the screens show for `Cc1ccc(CNC(=O)c2c(-c3ccc(Br)cc3)noc2C)o1`?
ClpP mod: inactive

Results for Cc1cccc(C(=O)NCc2ccco2)c1 ?
Sfp PPTase inh: inactive; TCR act: inactive; uPA generation: inactive

Results for CC(=O)O[C@@H](Cc1ccc(O)cc1)C(=O)CC(C)C ?
ClpP mod: inactive

What do the screens show for `N#Cc1c(-c2ccccc2)no[n+]1[O-]`?
Sfp PPTase inh: inactive

What do the screens show for `COc1ccc(CCNc2nc(C)c(C(C)=O)s2)cc1OC`?
Sfp PPTase inh: 15.8µM; TCR act: inactive; uPA generation: inactive

What do the screens show for `CC1(C)Cc2c(c(-c3ccco3)nc3sc4c(NCCO)ncnc4c23)CO1`?
ClpP mod: inactive; Sfp PPTase inh: 50µM; TCR act: inactive; uPA generation: inconclusive

Results for O=P(O)(O)OP(=O)(O)OP(=O)(O)O ?
Sfp PPTase inh: inactive

Results for Cc1ccc(N2CC(O)(c3cccs3)[N+]3=C2CCCC3)cc1 (stereo not given) ?
Sfp PPTase inh: inactive; TCR act: inactive; uPA generation: inactive

What do the screens show for `COc1ccc(C(=O)NCc2cc3ccccc3n2C)cc1`?
ClpP mod: inactive; Sfp PPTase inh: inactive; TCR act: inactive; uPA generation: inactive

Results for COc1ccc(CNC(=O)c2cc(-c3ccc(Br)s3)nc3ccccc23)cc1 ?
ClpP mod: inactive

How did c1ccc(-c2nc(-c3ccco3)n3ccccc23)cc1 do in these assays?
ClpP mod: inactive; Sfp PPTase inh: 7.08µM; TCR act: inactive; uPA generation: inactive

What do the screens show for `Cc1ccc(C(=O)NC(NCc2ccccc2)C(Cl)(Cl)Cl)cc1` (stereo not given)?
ClpP mod: 14µM; Sfp PPTase inh: inactive; TCR act: inactive; uPA generation: inactive

What do the screens show for `CCCCc1nc(Cl)c(C#N)c2c1CSC(C)(C)C2`?
ClpP mod: inactive; Sfp PPTase inh: inactive; TCR act: inactive; uPA generation: inactive

What do the screens show for `CCCCc1ccc(S(=O)(=O)N/N=C(/C)c2ccncc2)cc1`?
ClpP mod: 32µM; Sfp PPTase inh: inactive; TCR act: inactive; uPA generation: inactive

Results for Cc1cc(C)cc(OC(C)C(=O)Nc2ccccc2C(=O)NCc2cccnc2)c1 (stereo not given) ?
Sfp PPTase inh: 35.5µM; TCR act: inactive; uPA generation: inactive

How did COC(=O)c1cccc(NC(=O)CN2CCN(Cc3ccccc3)CC2)c1 do in these assays?
ClpP mod: inactive; Sfp PPTase inh: inactive; TCR act: inactive; uPA generation: inactive

How did Cc1ccc(-c2csc(N3CCN(c4ccc5nc(-c6ccncc6)n(CCN6CCCCC6)c5c4)CC3)n2)cc1 do in these assays?
ClpP mod: inactive; Sfp PPTase inh: 56µM; TCR act: inactive; uPA generation: inactive

How did CCOC(=O)C1CCN(C(=O)Nc2ccc3nc(C)c(C)nc3c2)CC1 do in these assays?
ClpP mod: 13µM; Sfp PPTase inh: inactive; TCR act: inactive; uPA generation: inactive

How did CCCCCn1c(SCCN2CCOCC2)nc2c1c(=O)[nH]c(=O)n2C do in these assays?
ClpP mod: inactive; Sfp PPTase inh: 50.1µM; TCR act: inactive; uPA generation: inactive

What do the screens show for `Cc1c(NC(=S)NC(NC(=O)C(C)(C)C)C(Cl)(Cl)Cl)c(=O)n(-c2ccccc2)n1C` (stereo not given)?
ClpP mod: inactive; Sfp PPTase inh: inactive; TCR act: inactive; uPA generation: inactive

How did FC(F)(F)c1ccc(C2[C@H]3CN(Cc4ccc(-c5ccccc5)cc4)[C@H](c4ccccc4)C34CC2(c2cccnc2)C4)cc1 (stereo not given in full) do in these assays?
ClpP mod: inactive; Sfp PPTase inh: inactive; TCR act: inactive; uPA generation: inactive

How did CC(=O)N(c1nc(CCl)cs1)c1c(C)cc(C)cc1C do in these assays?
Sfp PPTase inh: inactive; TCR act: inactive; uPA generation: inactive

How did Cc1ccc(-c2nc3sc(CCNS(=O)(=O)c4cc(F)ccc4F)c(C)n3n2)cc1 do in these assays?
ClpP mod: inactive

What do the screens show for `COc1ccc(-c2c3c(=O)n(C)c(=O)n(C)c3cn2C2CCCCC2)cc1`?
ClpP mod: 15.8µM; Sfp PPTase inh: inactive; uPA generation: inactive

Results for CCN(CC)CCn1c(=S)[nH]c2cc3c(cc2c1=O)OCO3 ?
ClpP mod: inactive; Sfp PPTase inh: 79µM; TCR act: inactive; uPA generation: inactive

How did O=C1NC(=S)SC1=C1CCCC1 do in these assays?
ClpP mod: inactive; Sfp PPTase inh: 39.8µM; TCR act: inactive; uPA generation: inactive

Results for COCCNC(=O)CCC1CCN(Cc2cccc(Oc3ccccc3)c2)CC1 ?
ClpP mod: inactive; Sfp PPTase inh: inactive; uPA generation: inactive

What do the screens show for `CCOC(=O)c1c(NC(=O)c2nc(SC(C)C)ncc2Cl)sc2c1CCCC2`?
ClpP mod: inactive

How did CC(=O)Nc1ccc(OS(=O)(=O)c2ccc(Cl)cc2)cc1 do in these assays?
Sfp PPTase inh: inactive; TCR act: inactive; uPA generation: inactive

What do the screens show for `O=c1cc(-c2ccc(O)cc2O)oc2ccccc12`?
Sfp PPTase inh: inactive

Results for COc1ccc(NC(=O)NNS(=O)(=O)c2ccc(Br)cc2)cc1 ?
ClpP mod: inactive; Sfp PPTase inh: inactive; TCR act: inactive; uPA generation: inactive

What do the screens show for `C/C(Cc1ccccc1)=N\NC(=O)c1cccnc1`?
ClpP mod: inactive; Sfp PPTase inh: inactive; TCR act: inactive; uPA generation: inactive

Results for CCN(CC)c1nn2c(=O)c(C(=O)NCCc3ccc(C)cc3)cnc2s1 ?
ClpP mod: 15.8µM

How did O=C(O)Cc1coc2cc3c(cc12)CCC3 do in these assays?
ClpP mod: 25.1µM; Sfp PPTase inh: inactive; uPA generation: inactive

How did CC1(C)Oc2cc3oc(-c4cc(O)cc(O)c4)cc3cc2CC1O (stereo not given) do in these assays?
ClpP mod: inactive; TCR act: inactive; uPA generation: 8.9µM

How did CCC1CN(C(=O)N2CCC(C(=O)NCCc3ccc(Cl)cc3)CC2)c2ccccc2O1 (stereo not given) do in these assays?
ClpP mod: inactive
